# In PubChem BioAssay AID1362 (SRMLSC, 2008):
# The whole screen tested about 190,000 compounds, of which about 4,000 (2.1%) were called active. No stated cut-off is given here; in the data, active means inhibition above about 58%; inactive means the rest, inconclusive results apart; tested in S. cerevisiae. Only a selection was taken, and actives are over-represented in it overall.
# Test: growth inhibition of WT strain, primary screen, mitochondrial fusion inhibitor project, WT and mutant strains, chemical genetic (AID 1362)
# Conditions: mitochondrial fusion phenotypic screen, at 10 µM
# [1] = WT strain, growth inhibition, stronger effect = higher value
Compound,inhibition [1],inhibition (mutant strain inhibition)
Clc1ccc(-c2ncc3ccccn23)c(Cl)c1,24.3% (inactive),2.24%
CCC(=O)c1ccc(N2CCN(C(=O)c3cc([N+](=O)[O-])ccc3F)CC2)c(F)c1,10.4% (inactive),5.39%
O=c1[nH]c(CN2CCOCC2)nc2scc(-c3ccccc3)c12,5.72% (inactive),-6.95%
CC(=O)Nc1cccc(-c2cnc3ccccc3n2)c1,13.3% (inactive),9.81%
c1ccc(-c2cn3cccnc3n2)cc1,7.76% (inactive),-1.07%
CC(C)C1Nc2c(C(=O)O)cccc2C(Nc2ccccc2C(=O)O)C1(C)C (stereo unspecified),-8.7% (inactive),-3.34%
Cc1ccc(NC(=O)NNC(=O)c2sccc2-n2cccc2)cc1,-13.1% (inactive),-0.19%
Cc1cc(C)n2nc(SCC(N)=O)nc2n1,1.11% (inactive),-5.58%
CCOC(=O)N1CCN(Cc2nc3ccc([N+](=O)[O-])cc3c(=O)n2-c2cccc(OC)c2)CC1,-16.2% (inactive),2.45%
Cc1ccnc(N2CCC(C(=O)NC3CCCCCC3)CC2)n1,-13.5% (inactive),-18.9%
Cc1ccc2[nH]c(=O)c(CN(CC3COCCO3)C(=O)Nc3ccccc3C)cc2c1 (stereo unspecified),-8.31% (inactive),8.92%
CC(C)Cn1c(CN(Cc2ccccc2)Cc2ccccc2)nc2c1c(=O)n(C)c(=O)n2C,85.5% (active),23.3%
CCOC(=O)C(C)Sc1nc2ccccc2c(=O)n1CC1CCCCC1 (stereo unspecified),21.8% (inactive),-3.67%
CC(=O)N(CCCN(C)C)c1nc2ccc(C)cc2s1,-12.7% (inactive),-0.04%
CC(C)NC(=S)N1CCN(C(c2ccccc2)c2ccccc2)CC1,64.7% (active),29.4%
CN(C)c1ccc(/C=N/NC(=O)C(O)c2ccc(Br)cc2)cc1 (stereo unspecified),-4.38% (inactive),1.15%
CCCS(=O)(=O)N1CCC(CCOc2ccccc2)(C(=O)OCC)CC1,5.25% (inactive),-7.89%
CCC(C(=O)Nc1ccc2c(c1)OCCO2)c1ccccc1 (stereo unspecified),-3.34% (inactive),-11.8%
O=C1NC(Nc2nc3ccccc3s2)(C(F)(F)F)C(=O)N1C1CCCCC1 (stereo unspecified),68.5% (active),15.8%
Cn1c(SCc2c(F)cccc2Cl)nnc1-c1cnccn1,4.78% (inactive),-6.62%
CCOC(=O)C1CCCN(C(=O)c2cccc(S(=O)(=O)N3CCOCC3)c2)C1 (stereo unspecified),-0.28% (inactive),-18.7%

Compound,inhibition [1],inhibition (mutant strain inhibition)
CCOc1ccccc1Oc1cn[nH]c1-c1ccc(OC)cc1O,61.8% (active),25.6%
Cc1nc2ccccc2c2oc(C(=O)NCC3CCCO3)cc12 (stereo unspecified),1.66% (inactive),-8.79%
O=C(CSc1ncn[nH]1)NCc1ccc2c(c1)OCO2,-7.65% (inactive),6.4%
Fc1ccccc1C(c1nnnn1Cc1ccc2c(c1)OCO2)N1CCN(Cc2ccccc2)CC1 (stereo unspecified),15.4% (inactive),18.9%
Cn1nnnc1NCc1ccc(Cl)c(Cl)c1,-2% (inactive),14.5%
CC(C)C(c1nnnn1C(C)(C)C)N1CCN(Cc2cccnc2)CC1 (stereo unspecified),-10.2% (inactive),0.92%
Cc1cccc2cc3c(N)c(C(=O)N4CCCc5ccccc54)sc3nc12,62.1% (active),57.1%
O=C1Nc2ccc([N+](=O)[O-])cc2C1=Nc1cccc(CO)c1,0.18% (inactive),6.98%
Cc1ccccc1NC(=O)c1ccccc1,-1% (inactive),-29.4%
C=CCNc1ncnc2ccc(Br)cc12,6.92% (inactive),5.26%
C=CCNC(=O)COC(=O)CNC(=O)c1cc(Cl)cc([N+](=O)[O-])c1,-6.93% (inactive),10.8%
COc1cc(NC(=O)c2ccccc2NS(=O)(=O)c2ccc(Cl)s2)cc(OC)c1,67.2% (active),46.5%
CCOC(=O)N/N=C/c1cn(Cc2ccccc2Cl)c2ccccc12,-3.34% (inactive),-14.2%
Cc1ccc(-n2nc3c(c2NC(=O)c2ccc4c(c2)OCO4)CSC3)c(C)c1,84% (active),3.65%
Cc1ccccc1NC(=O)NC1(C(=O)N2CCCC2)CCCCC1,-9.64% (inactive),7.72%
CCCc1cc(-c2n[nH]c(=S)n2CC)c2ccccc2n1,-17.6% (inactive),-14.6%
Cc1nnc(SCC(=O)N2c3ccccc3C(C)(c3ccc(Cl)cc3)CC2(C)C)s1 (stereo unspecified),68.9% (active),10.2%
CCC(=O)Nc1nc2ccccc2n1Cc1ccccc1C,32.7% (inactive),38.1%
O=C(Nc1ccccc1N1CCCCC1)c1ccc2nccnc2c1,26.1% (inactive),32.9%
Clc1ccc(CSc2nnc(/C=C/c3ccccc3)o2)c(Cl)c1,38% (inactive),26.7%
CCCCCN(C(=O)NC(=O)Nc1cccc(C)c1C)S(C)(=O)=O,-2.53% (inactive),12%

Compound,inhibition [1],inhibition (mutant strain inhibition)
CC1=NNC(=O)C1CCC(=O)N/N=C\c1ccc(Cl)c(Cl)c1 (stereo unspecified),-6.04% (inactive),2.78%
O=S(=O)(NCCOc1cccc2cccnc12)c1ccc(F)cc1,0.13% (inactive),5.48%
COc1ccc(Cc2n[nH]c(=S)n2NC(=O)Nc2ccc(C)cc2)cc1,-24.4% (inactive),1.23%
COc1cccc(-c2nc3cc(C)ccc3o2)c1,26.9% (inactive),17.7%
Cc1noc(C)c1CSCC(=O)Nc1nc2ccc(Oc3ccccc3)cc2s1,71.3% (active),34.8%
COc1ccc(Nc2cc(C)nc(-n3nc(C)cc3C)n2)cc1,76.8% (active),68.7%
COc1cccc(CC2(CO)CCCN(Cc3nc(-c4cccs4)oc3C)C2)c1 (stereo unspecified),19.9% (inactive),6.17%
COc1ccc(CN2CN(C3CCCC3)CSC2=S)cc1,-12.1% (inactive),-26.6%
O=C(NCCCN1CCOCC1)c1ccccc1NS(=O)(=O)c1ccc(F)cc1,-8.48% (inactive),6.56%
CN(C)C(=O)c1nc2ccc(Cl)cn2c1CN1CCN(c2ncccn2)CC1,-14.1% (inactive),-9.73%
CSC1=N/C(=C\c2ccc3c(c2)OCO3)C(=O)S1,6.07% (inactive),-0.28%
C/C(=N\NC(=S)NCc1ccccc1)C1CCCCC1,47.2% (inactive),53.3%
Cc1cccc(-n2cc(CN3CCN(C(=O)c4ncn[nH]4)CC3)c(-c3cccc(F)c3)n2)c1,10.2% (inactive),-17.8%
COC(=O)c1ccc(NC(=O)c2ccccc2NS(=O)(=O)c2ccccc2)cc1,6.94% (inactive),15.7%
Cc1c(C(=O)N2CCCc3ccccc32)sc2nc(-c3ccccc3)cn12,9.55% (inactive),9.04%
c1ccc(-c2cn3c(n2)CCc2ccc4cccnc4c2-3)cc1,67.5% (active),4.75%
CCOC(=O)c1cnc(-n2nc(C)cc2C)nc1NNc1cc(C)nc(-c2ccccc2)n1,62.1% (active),-11.2%
CCC(C)(C)n1nnnc1C(c1cccs1)N1CCN(Cc2ccccc2)CC1 (stereo unspecified),10.3% (inactive),21.9%
CCOC(=O)c1ccc[n+](CC(=O)Nc2ccccc2OC(F)F)c1,-21.9% (inactive),-5.87%
Cc1ccccc1-c1n[nH]c(=S)n1C,-5.68% (inactive),4.36%
O=C(CN1CCN(c2ccc(Cl)cc2)CC1)NCc1cccs1,14.4% (inactive),-1.49%

Compound,inhibition [1],inhibition (mutant strain inhibition)
OC(COc1ccc(CN2CCSCC2)cc1)CN1CCCCC1 (stereo unspecified),-6.41% (inactive),3.34%
CN(C)c1ccc(C=NCCc2ccc(S(N)(=O)=O)cc2)cc1,-3.5% (inactive),-12.7%
Cc1nc2ccccc2cc1C(=O)N/N=C/c1ccc([N+](=O)[O-])cc1,65.1% (active),20.7%
CCN1CCN(c2ccc(NC(=O)c3cnccn3)cc2)CC1,4.84% (inactive),4.5%
COC(=O)C1=C(C)N(C(C)c2ccccc2)C(=O)/C1=C\c1ccco1 (stereo unspecified),58.3% (active),-4.58%
O=C(Nc1cccc(S(=O)(=O)Nc2ccc(Cl)cc2)c1)c1ccc2c(c1)OCCO2,63.7% (active),29.9%
CCOC(=O)C1CCc2nc3ccccc3c(=O)n21 (stereo unspecified),96.7% (active),18.1%
CC1(C)CCCC2=C1CC1C(=O)N(c3ccccc3)C(=O)C1C2 (stereo unspecified),6.4% (inactive),-1.63%
CCOc1cc(N2CCOCC2)c(OCC)cc1NC(=O)C1=NN(c2cccc(C)c2)C(=O)CC1,-2.98% (inactive),16.4%
CN(c1cccc(NC(=O)Nc2ccc(Cl)cc2)c1)S(C)(=O)=O,96.2% (active),-6.73%
CCC(=O)N(Cc1cc2ccccc2[nH]c1=O)c1ccc(OC)cc1,-16% (inactive),1.27%
c1ccc(C2c3[nH]c4ccccc4c3CCN2Cc2cccn2-c2cccnc2)nc1 (stereo unspecified),-2.92% (inactive),-2.59%
C/C(=N/Nc1ccc(Cl)cc1)c1cnnc(-c2ccccc2)n1,9.51% (inactive),20.8%
COc1cc(Cl)c(C)cc1NC(=O)CSc1nnc(-c2cccnc2)n1Cc1ccco1,2.54% (inactive),2.3%
CCN(CCCNC(=O)CSc1cc(=O)n(C)c2cc(Cl)ccc12)Cc1ccccc1,-10.6% (inactive),-11.8%
Cc1ccc(SCCC(=O)OCC(=O)Nc2ncc(Cl)cc2Cl)cc1,2.29% (inactive),2.8%
COc1ccc(C2CC(c3cccs3)=NN2c2ccc(F)cc2)cc1OC (stereo unspecified),30.3% (inactive),11.7%
CCn1cc(C(=O)NCCCN2CCCCCC2)c(=O)c2cc(S(=O)(=O)N3CCc4ccccc4C3)ccc21,4.36% (inactive),-2.13%
Cn1cccc1C(C#N)c1ccccc1C#N (stereo unspecified),-2.23% (inactive),-5.92%
Cc1ccc(SCCC(=O)Nc2cc(C)on2)cc1,10.3% (inactive),-8.98%
